86 compounds from paper PMC4336329 (PLoS ONE, 2015) can be followed below.

The structures appear in SMILES notation. In all, about 310,000 compounds went through this assay and about 14,000 (4.5%) showed an effect of 50% or more. The effect is printed as a negative number. The sample holds strong results, similar compounds and a random draw of the others, so the mix is not that of the screen.
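Note: peak tail current of the secondary pulse compared with the same well before compound.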

Sequence of human ether-à-go-go-related gene (hERG) potassium channel (Q12809 whole entry, looked up): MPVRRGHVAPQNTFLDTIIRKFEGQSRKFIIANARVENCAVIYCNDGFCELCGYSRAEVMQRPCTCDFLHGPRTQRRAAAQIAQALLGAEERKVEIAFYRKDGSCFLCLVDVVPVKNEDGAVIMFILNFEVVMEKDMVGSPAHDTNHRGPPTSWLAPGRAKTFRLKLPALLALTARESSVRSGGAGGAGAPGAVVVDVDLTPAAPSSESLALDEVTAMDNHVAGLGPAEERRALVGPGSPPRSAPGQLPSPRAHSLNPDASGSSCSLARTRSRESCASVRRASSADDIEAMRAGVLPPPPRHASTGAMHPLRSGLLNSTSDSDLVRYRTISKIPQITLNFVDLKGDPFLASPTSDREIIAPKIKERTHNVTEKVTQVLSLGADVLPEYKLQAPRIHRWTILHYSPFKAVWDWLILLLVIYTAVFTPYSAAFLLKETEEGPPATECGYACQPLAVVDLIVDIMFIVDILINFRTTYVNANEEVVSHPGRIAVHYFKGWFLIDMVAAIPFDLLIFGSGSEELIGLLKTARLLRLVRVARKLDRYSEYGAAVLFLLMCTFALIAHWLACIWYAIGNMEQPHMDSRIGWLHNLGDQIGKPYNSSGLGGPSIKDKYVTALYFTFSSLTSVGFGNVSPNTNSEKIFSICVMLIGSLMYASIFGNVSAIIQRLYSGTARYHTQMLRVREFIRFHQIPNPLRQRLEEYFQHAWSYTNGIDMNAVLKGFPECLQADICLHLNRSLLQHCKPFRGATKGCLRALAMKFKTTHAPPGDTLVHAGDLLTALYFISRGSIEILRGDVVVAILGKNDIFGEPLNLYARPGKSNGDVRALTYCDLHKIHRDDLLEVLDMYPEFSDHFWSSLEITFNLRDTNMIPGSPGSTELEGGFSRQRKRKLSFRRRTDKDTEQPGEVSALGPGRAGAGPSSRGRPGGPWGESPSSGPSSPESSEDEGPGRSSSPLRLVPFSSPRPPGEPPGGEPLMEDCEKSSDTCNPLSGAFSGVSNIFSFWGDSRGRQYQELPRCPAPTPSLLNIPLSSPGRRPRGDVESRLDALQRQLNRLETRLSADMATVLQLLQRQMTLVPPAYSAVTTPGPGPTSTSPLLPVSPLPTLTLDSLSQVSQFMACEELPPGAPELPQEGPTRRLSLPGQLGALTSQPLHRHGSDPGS

This experiment addresses human ether-à-go-go-related gene (hERG) potassium channel (human, UniProt Q12809). The experiment is described as follows: primary screen, population patch clamp on CHO cells stably expressing hERG; higher = less effect of the substance.
Regarding `COc1ccc(-n2cc(-c3ccccc3)c3c(NCCOCCO)ncnc32)cc1`, the “hERG current change (%, negative = inhibition) at 10uM” value is recorded as -42.9%.
In the case of `Cc1cc(=O)oc2cc(OCC(O)CN3CCc4ccccc4C3)ccc12` (centres unmarked), the “hERG current change (%, negative = inhibition) at 10uM” value amounted to -31.7%.
Under `CC12CC(NC(=O)N1c1cccc(C(=O)N3CCN(c4ccccc4F)CC3)c1)c1ccccc1O2` (centres unmarked) stands -6.74%.
Take `C=CCn1c(SCc2c(C(=O)OC)sc(N)c2C(=O)OC)nnc1-c1ccc(Br)cc1`: the “hERG current change (%, negative = inhibition) at 10uM” value is listed as -65.4%.
Under `Cc1cccn2c(=O)c3cc(C(=O)NCCN4CCOCC4)c(=N)n(CCc4ccccc4)c3nc12` stands -75%.
Next, `Cc1nc2ncnn2c(N2CCN(C(=O)c3cccc(F)c3)CC2)c1C`: -49.3%; `COc1ccc(NC(=O)C(C)SCc2ccccc2)cc1OC` (centres unmarked): -1.56%; `Cc1cc(C)cc(Nc2cnn(C34CC5CC(CC(CC(=O)O)(C5)C3)C4)c(=O)c2Cl)c1`: 5.39%.
Regarding `CCOC(=O)c1cc2c(=O)n3ccccc3nc2n(Cc2ccco2)c1=NC(=O)c1cccc(OC)c1`, the “hERG current change (%, negative = inhibition) at 10uM” value is on record as -43.8%.
For the compound `Cc1ccc2c(C(=O)CN3CCC(C(N)=O)CC3)c(C)[nH]c2c1`, the “hERG current change (%, negative = inhibition) at 10uM” value is on record as 5.21%.
Next, `CCOc1ccc(NCc2nnc(SCC(=O)Nc3cc(C)on3)n2-c2ccc(OC)cc2)cc1`: -4.02%.
Under `Cc1sc(NC(=O)CSc2nnc(C(C)C)n2C)c(C#N)c1C` stands -1.79%.
On to `O=C(Nc1ccccc1)N1CCc2ccccc21`, for which the “hERG current change (%, negative = inhibition) at 10uM” value is -21.2%.
Under `O=C(COc1ccccc1Br)N1CCN(C(=O)c2cccs2)CC1` stands -32.2%; under `CC(C)c1cc(-c2cc(-c3ccccc3)on2)nc(NC2CCCC2)n1`, 6.4%.
Next, `COCCCN(C(C)=O)c1nc(-c2ccc(OC)cc2)cs1`: -16.5%.
Under `CCC(C)(C)n1nnnc1C(C(C)C)N1CCC(C(N)=O)CC1` (centres unmarked) stands 10.4%; under `Fc1cccc(Cl)c1CSc1ccc(-c2ccco2)nn1`, 1.19%; under `CCn1nc(C(=O)OCC(=O)NC(C)C)c2ccccc2c1=O`, 8.88%.
With `CCC(=O)c1ccc(OCC(O)CN2CCN(c3ccc(F)cc3)CC2)cc1` (centres unmarked), the “hERG current change (%, negative = inhibition) at 10uM” value is listed as -26.8%.
Next, `COCCCNC(=O)c1cc2c(=O)n3cccc(C)c3nc2s1`: 7.44%.
Under `COc1cc(CN2CCC(C)CC2)ccc1OCc1ccccc1.O=C(O)C(=O)O` stands -52.9%; under `Cc1cccc2nc(Cn3c(=O)n(CCCC(=O)NCc4ccco4)c(=O)c4ccccc43)cc(=O)n12`, -23%.
In the case of `CCOc1ccc(-n2c(-c3ccccc3)c[nH]c2=S)cc1`, the “hERG current change (%, negative = inhibition) at 10uM” value is 20.6%.
Regarding `CCS(=O)(=O)N1CCC(C(=O)Nc2cccc(F)c2)CC1`, the “hERG current change (%, negative = inhibition) at 10uM” value is recorded as -6.51%.
Next, `COc1cc(OC)c2ccc(=O)oc2c1C(CCN1CCCCC1)c1ccc(N(C)C)cc1` (centres unmarked): -16%; `COc1ccc(N(CC(=O)Nc2ccccc2C(=O)N2CCCC2)S(=O)(=O)c2ccccc2)cc1`: -51.8%.
For the compound `Cc1cc(N2C(=O)c3ccc(C(=O)Nc4ccccc4O)cc3C2=O)no1`, the “hERG current change (%, negative = inhibition) at 10uM” value is listed as 14.1%.
In the case of `COCCNC(C(=O)Nc1ccc(C)cc1[N+](=O)[O-])c1ccccc1` (centres unmarked), the “hERG current change (%, negative = inhibition) at 10uM” value is given as -6.29%.
Under `CNC(=O)COC(=O)c1ccc(NC(=O)CC#N)cc1` stands 11.9%.
Turning to `COc1ccccc1NC(=O)CCCN1C(=O)C2CC=CCC2C1=O` (centres unmarked), the “hERG current change (%, negative = inhibition) at 10uM” value is 11.1%.
Next, `Cc1cc(C(F)(F)F)nn1Cc1n[nH]c(=S)n1-c1ccc(Cl)cc1`: 20.3%; `COc1ccc(C2CC(=O)c3cnn(-c4nc(C)cc(C)n4)c3C2)cc1OC` (centres unmarked): -4.84%.
Next, `COc1ccc2c(COC(=O)CNS(=O)(=O)c3ccc(C)c(C)c3)cc(=O)oc2c1`: -57.7%; `CNC[C@H](NC[C@@H](NCCCc1ccccc1)c1ccccc1)[C@H](C)O`: 11.7%.
As for `Clc1ccc(SCc2nc3ccccc3[nH]2)cc1`, the “hERG current change (%, negative = inhibition) at 10uM” value was determined as -11.2%.
Under `COc1ccc(S(=O)(=O)N(CC(N)=O)C2CCCCC2)cc1Cl` stands 4.39%; under `Cc1ccc(OCCOC(=O)c2c(-c3ccccc3)noc2C)cc1`, 7.59%.
Under `Cc1oc(-c2cccc(F)c2)nc1CN1CCCCC1CCn1cccn1` (centres unmarked) stands -73.1%.
Regarding `Cc1ccc(S(=O)(=O)N2CCN(C(=O)c3cc(=O)c4ccccc4o3)CC2)cc1`, the “hERG current change (%, negative = inhibition) at 10uM” value is on record as -55%.
Regarding `[O-]/C(=C(\C(=S)Nc1ccc(SC(F)F)cc1)[n+]1ccccc1)c1cc(Cl)ccc1Cl`, the “hERG current change (%, negative = inhibition) at 10uM” value is reported as 1.83%.
Consider `COc1cccc(OC)c1OCCNCCO`, for which the “hERG current change (%, negative = inhibition) at 10uM” value is 21.5%.
Take `CC1(C)Cc2c(cnn2-c2ccccc2)C(NC(=O)c2ccc[n+]([O-])c2)C1` (centres unmarked): the “hERG current change (%, negative = inhibition) at 10uM” value is reported as 2.3%.
Under `O=C(O)C1C2C=CC(C2)C1C(=O)N1CCN(C/C=C/c2ccccc2)CC1` (centres unmarked) stands 17.1%; under `CCN(Cc1ccccc1)C(=O)C(C)OC(=O)c1cc(S(=O)(=O)Nc2c(C)n(C)n(-c3ccccc3)c2=O)ccc1C` (centres unmarked), -19.3%; under `Cc1cccnc1NC(=S)NCc1ccco1`, -2.97%.
In the case of `CC(C(=O)Nc1cccc(S(=O)(=O)N2CCOCC2)c1)N1CCN(c2ccc(F)cc2)CC1` (centres unmarked), the “hERG current change (%, negative = inhibition) at 10uM” value was found to be -40.3%.
Next, `CC(C)C(NC(=O)OCc1ccccc1)C(=O)OCC(=O)N1CCCCC1` (centres unmarked): -7.36%.
Regarding `Cc1ccc(N2C(=O)CC(c3ccsc3)C3=C2CC(C)(C)CC3=O)cc1` (centres unmarked), the “hERG current change (%, negative = inhibition) at 10uM” value was determined as 3.75%.
Under `CC(=O)Nc1ccc(-c2csc(Nc3ccc(S(N)(=O)=O)cc3)n2)cc1` stands -1.99%; under `COc1ccc(C(O)Cn2c(=N)n(CCCN(C)C)c3ccccc32)cc1.Cl` (centres unmarked), -13%; under `CCn1nc(C(=O)NNC(=O)CCOc2cc(C)ccc2C)c2ccccc2c1=O`, -77.6%.
Next, `COc1cc(NC(=O)[C@@H](NC(=O)c2ccco2)C(C)C)c(OC)cc1NC(=O)c1ccccc1`: -36%; `Cc1cccc(Nc2nc(-c3c(C)nc4ccccn34)cs2)c1`: 0.479%; `CC1CCC(N(C)C2CCN(C)CC2)CC1` (centres unmarked): 11.3%.
Under `COc1cc(NC(=O)c2ccccc2)c(OC)cc1NC(=O)CN1C(=O)NC2(CCCCC2)C1=O` stands -70.3%; under `OC(COc1ccccc1)CN1CCCCCC1` (centres unmarked), -4.43%; under `C=CCn1c(CCNC(=O)c2cccs2)nnc1SCC(=O)c1ccc(Br)cc1`, -67.1%.
In the case of `COc1ccc(OC)c(CN2CCN(C(=O)c3ccc(NS(=O)(=O)c4cccc([N+](=O)[O-])c4)cc3)CC2)c1`, the “hERG current change (%, negative = inhibition) at 10uM” value is -70.6%.
Regarding `Cc1ccc(NC(=O)N2CCCc3ccccc32)cc1C`, the “hERG current change (%, negative = inhibition) at 10uM” value is recorded as -29.2%.
For the compound `CCn1ccnc1CN(C)C(=O)CCc1nnc(CCCc2ccccc2)o1`, the “hERG current change (%, negative = inhibition) at 10uM” value is recorded as -7.7%.
Under `COc1cc(/C=C/C(=O)N2CCN(CC(O)COc3ccccc3)CC2)cc(OC)c1OC.Cl` (centres unmarked) stands -8.44%; under `CCCc1cc(=O)oc2c(C)c(OCC(=O)NC3CCN(Cc4ccccc4)CC3)ccc12`, -51.4%; under `COC(=O)C1=C(C)N(CCc2ccc(OC)c(OC)c2)C(=O)C1`, 18.5%.
Consider `CCc1nn2c(N3CCOCC3)cc(C)nc2c1-c1ccc(F)cc1`, for which the “hERG current change (%, negative = inhibition) at 10uM” value is listed as 0.767%.
Next, `O=C(c1ccco1)N1CCN(Cc2nnc(-c3cccc(Cl)c3)o2)CC1`: -45.9%; `O=C(CCCN1C(=O)c2cccnc2Oc2ccc(Cl)cc21)N1CCCCC1`: -9.27%.
Consider `NC(=S)N/N=C1\CCOc2ccc(Cl)cc21`, for which the “hERG current change (%, negative = inhibition) at 10uM” value is reported as 1.36%.
Next, `C=CCn1c(SCC(=O)Nc2cccnc2Cl)nnc1-c1ccccc1F`: -15.5%; `CC(=O)C(C)n1c(CN(C)Cc2ccccc2)nc2c1c(=O)n(C)c(=O)n2C` (centres unmarked): -5.4%; `O=C(Nc1cccc2ncccc12)c1cccc(F)c1`: -11.1%.
Take `Cc1ccc(NC(=Nc2ccc(Br)cc2)N2CCOCC2)cc1C`: the “hERG current change (%, negative = inhibition) at 10uM” value is -63.8%.
Next, `CCOC(=O)c1cc2c(=O)n3ccccc3nc2n(Cc2ccco2)c1=NC(=O)c1cccnc1`: -37.4%; `Cc1ccc([N+](=O)[O-])c(OCC(O)CNC(C)(C)C)c1.Cl` (centres unmarked): 3.01%.
Under `O=S1(=O)N=C(N2CCc3ccccc3C2)c2ccccc21` stands -39%; under `COC(=O)C1=C(c2ccc(F)cc2F)C[C@@H]2CC[C@H]1N2C(=O)NCCOc1ccccc1`, -23.5%.
In the case of `CCOC(=O)C1CCN(Cc2cccc(OCc3ccccc3)c2)CC1.O=C(O)C(=O)O`, the “hERG current change (%, negative = inhibition) at 10uM” value was -43.2%.
Take `Cn1c(O)c(C=NC2CCN(Cc3ccccc3)CC2)c(=O)n(C)c1=O`: the “hERG current change (%, negative = inhibition) at 10uM” value was -20.4%.
Take `Cc1nn(Cc2ccc(Cl)cc2)c(C)c1NC(=O)c1ccc([N+](=O)[O-])cc1`: the “hERG current change (%, negative = inhibition) at 10uM” value is recorded as -72.6%.
Next, `O=C(CSc1cccc[n+]1[O-])Nc1cc(S(=O)(=O)N2CCOCC2)ccc1N1CCOCC1`: 16%; `O=C(CSc1ccc(Br)cc1)NC1CCS(=O)(=O)C1` (centres unmarked): 5.33%.
Turning to `O=C(Nc1ccccc1)NC1CCN(Cc2nnnn2C2CCCCC2)CC1`, the “hERG current change (%, negative = inhibition) at 10uM” value was -29.2%.
For the compound `CCCCC(CC)C(=O)Nc1cc(C(=O)NCCC)ccc1N1CCC2(CC1)CC(c1ccccc1)=NO2` (centres unmarked), the “hERG current change (%, negative = inhibition) at 10uM” value is listed as -64.6%.
Next, `CC(NC(=O)c1ccc(N(C)C)c([N+](=O)[O-])c1)c1ccc(-n2ccnc2)cc1` (centres unmarked): -62.9%; `CCOc1ccc(CNC(=O)CCCn2nc(CC)n3c(cc4occc43)c2=O)cc1`: -24.7%; `Br.COC(=O)CN1C(C)=Nc2ccc(Br)cc2C1c1ccccc1` (centres unmarked): -49.1%.
